Assay [1] addresses Retinoic acid receptor RXR-alpha (Homo sapiens) (UniProt P19793). The assay is described as follows: TOX21_TR_RXR_BLA_Agonist_Followup_ratio: Tox21 Thyroid Hormone Receptor beta Retinoid X Receptor alpha (RXRa) Agonism Beta-lactamase (BLA) Follow-Up Assay, Ratio (AID 2283968; active = hit-call score of the fitted dose curve at least 0.9, where 1 is the maximum). Summed up: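 Cells were first allowed to attach for 5 h, after which compounds in DMSO were pinned at 11 concentrations and incubated 16 h at 37C. LiveBLAzer CCF4-AM substrate was then added for 2 h at room temperature before reading 460 and 530 nm fluorescence.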

The nature of assay [2]: TOX21_TR_RXR_BLA_Agonist_Followup_viability: Viability Assessment in the Tox21 Thyroid Hormone Receptor beta Retinoid X Receptor alpha (RXRa) Agonism Beta-lactamase (BLA) Follow-Up Assay (AID 2283970; active = hit-call score of the fitted dose curve at least 0.9, where 1 is the maximum). An outline of the steps: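 Viability counter-screen run alongside the RXRa bla follow-up: HEK293T reporter cells were treated for 16h at 37C in stripped-serum medium, then ATP was quantified by luciferase-coupled CellTiter-Glo. Decreased signal relative to DMSO marked cytotoxicity.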

Assay [3] in a line: CCTE_Shafer_MEA_acute_burst_number: CCTE's Neural Acute Assay for Single-Electrode Bursts, Shafer Lab (AID 2284013). Summed up:
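Burst totals were derived with adaptive spike detection (8x rms threshold) on filtered signals from rat cortical cultures; change relative to pre-treatment baseline after 40-min compound exposure (0.03-40 uM) was fitted in the negative direction against DMSO.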

A short description of assay [4]: CCTE_Shafer_MEA_acute_burst_duration_mean: CCTE's Neural Acute Assay for Mean Burst Duration, Shafer Lab (AID 2284014).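 Also: hits are decreases in mean burst duration relative to DMSO controls.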 Summed up: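 Acute exposure of mature rat cortical networks (DIV 13 or 15) grown on microelectrode arrays to 0.03-40 uM compound. Mean burst duration compared with the 40-min pre-dose baseline over a 40-min post-dose recording at 37 C.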
Assay [5] can be described thus: CCTE_Shafer_MEA_acute_per_burst_spike_number_mean: CCTE's Neural Acute Assay for Average Number of Spikes Per Burst, Shafer Lab (AID 2284015).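 Also: hits are decreases in mean spikes per burst versus baseline.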 Summed up:
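Rat primary cortical neurons on 48-well MEAs (DIV 13 or 15) were treated with 0.03-40 uM compound at 37 C. Mean spikes per burst over 40 min were recorded before and after exposure and expressed as percent change from baseline, relative to DMSO.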

Assay [6] can be described thus: CCTE_Shafer_MEA_acute_interburst_interval_mean: CCTE's Neural Acute Assay for Mean Interburst Interval, Shafer Lab (AID 2284016).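 Also: percent change of mean interburst interval versus each well's own pre-dose baseline; curves fitted for decrease in interburst interval relative to DMSO.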 Summed up: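 Rat primary cortical neurons on 48-well MEAs at DIV 13 or 15 were exposed acutely to 0.03-40 uM. Spikes detected at 8x rms noise, 37 C. Mean interburst interval from 40 min recordings expressed as percent change from 40 min pre-treatment baseline.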

A short description of assay [7]: CCTE_Shafer_MEA_acute_burst_percentage_mean: CCTE's Neural Acute Assay for Percentage of Spikes in a Burst, Shafer Lab (AID 2284017).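 As to AC50: curve fitted for loss of signal so potency reflects decreased burst percentage.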 An outline of the steps: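 Primary rat cortical neurons on 48-well MEA plates, treated on DIV 13 or 15 at 0.03-40 uM. Spikes detected at 8x rms noise at 37C; percent change from 40-min baseline to 40-min post-dose recording, fitted versus DMSO.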

Assay [8] can be described thus: CCTE_Shafer_MEA_acute_burst_percentage_std: CCTE's Neural Acute Assay for Standard Deviation of Burst Percentage, Shafer Lab (AID 2284018).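 Also: fitted in the negative direction so actives lower burst percentage SD.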 An outline of the steps: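 Primary rat cortical neurons on 16-electrode MEA wells were recorded 40 min at baseline (DIV 13 or 15), then 40 min after compound (0.03-40 uM), at 37 C. Well value is SD across electrodes of spikes-in-bursts/total spikes; endpoint is percent change, DMSO-referenced.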

Assay [9] can be described thus: CCTE_Shafer_MEA_acute_per_network_burst_spike_number_mean: CCTE's Neural Acute Assay for Average Number of Spikes in a Network Burst, Shafer Lab (AID 2284019). Summed up: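 Acute exposure of rat primary cortical networks (DIV 13/15) on MEAs; adaptive spike detection at 8x rms noise, 37 C. Percent change in spikes per network burst after 40 min with compound (0.03-40 uM), negative direction vs DMSO.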

A short description of assay [10]: CCTE_Shafer_MEA_acute_per_network_burst_spike_number_std: CCTE's Neural Acute Assay for Standard Deviation of Number of Spikes in a Network Burst, Shafer Lab (AID 2284020).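 Also: fitted for decrease in spike-number SD versus DMSO so actives lower it.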 An outline of the steps: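 Acute MEA exposure, rat cortical neurons, 0.03-40 uM. Per-well % change versus own baseline; DMSO as negative control.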
Assay [11] can be described thus: CCTE_Shafer_MEA_acute_per_network_burst_electrodes_number_mean: CCTE's Neural Acute Assay for Mean Number of Electrodes in a Network Burst, Shafer Lab (AID 2284021).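 Also: curves fitted for decreases only so hits reduce electrodes per burst.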 An outline of the steps: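 Rat primary cortical neurons on 48-well MEAs, DIV 13 or 15, were treated at 0.03-40 uM. Spikes were detected at 8x rms noise and recorded at 37 C. The mean electrodes per network burst in a 40 min exposure recording was expressed as percent change from a 40 min baseline.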

Assay [12] can be described thus: CCTE_Shafer_MEA_acute_network_burst_percentage: CCTE's Neural Acute Assay for Percentage of Network Bursts, Shafer Lab (AID 2284022).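 Also: curves fitted for loss so actives lower network burst percentage.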 An outline of the steps: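 Rat primary cortical neuron networks on 48-well MEA plates, DIV 13 or 15, treated acutely with compound (0.03-40 uM, at least three wells). Percent of spikes within network bursts compared between 40-min recordings before and during exposure at 37 C, expressed as percent change.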

Assay [13] can be described thus: CCTE_Shafer_MEA_acute_cross_correlation_HWHM: CCTE's Neural Acute Assay for Cross Correlation at Half Width at Half Maximum, Shafer Lab (AID 2284026).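 Also: hits are a decrease in cross-correlogram half width relative to DMSO.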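 As to outcome: spontaneous network firing of rat primary cortical neurons on multiwell microelectrode arrays.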 An outline of the steps: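 Rat primary cortical neurons on 48-well MEA plates; 40-min baseline and 40-min post-exposure recordings at 37 C on DIV 13 or 15, compounds 0.03-40 uM. Spikes detected at 8x rms noise; percent change in cross-correlogram HWHM per well vs baseline.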

Assay [14] in a line: CCTE_Shafer_MEA_dev_firing_rate_mean: CCTE's Neural Network Formation Assay for Mean Firing Rate, Shafer Lab (AID 2284031).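 As to AC50: curve fitted for loss of firing so AC50 reflects decreased mean firing rate.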 Summed up:
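Steps: seed rat cortical cells (1.5 x 10^5/well) with laminin on PEI-coated MEA; dose day 0; record DIV 5/7/9/12, full media and compound exchange after DIV 5 and 9 recordings; compute well-mean firing rate AUC.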

A short description of assay [15]: CCTE_Shafer_MEA_dev_active_electrodes_number: CCTE's Neural Network Formation Assay for Number of Active Electrodes, Shafer Lab (AID 2284040; active = hit-call score of the fitted dose curve at least 0.9, where 1 is the maximum;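 as to AC50: potency for loss of active electrodes versus DMSO so lower counts are hits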). An outline of the steps:
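Counts electrodes per well firing at least 5 spikes/min, recorded on days 5, 7, 9 and 12 in rat cortical cultures dosed continuously from plating (treatment refreshed DIV 5, 9). Value is the area under the curve over recordings, fitted downward relative to DMSO.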

Assay [16] can be described thus: CCTE_Shafer_MEA_dev_burst_rate: CCTE's Neural Network Formation Assay for Burst Rate, Shafer Lab (AID 2284042).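 As to AC50: potency for loss of burst rate below DMSO control.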 An outline of the steps: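 Primary rat cortical neurons on PEI-coated 48-well MEA plates (laminin added with cells at plating) (16 electrodes/well), exposed from plating to day 12, dosing renewed at DIV 5 and 9. Burst rate averaged over active electrodes, recorded DIV 5, 7, 9, 12, summarized as AUC; loss versus DMSO.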

Assay [17] in a line: CCTE_Shafer_MEA_dev_bursting_electrodes_number: CCTE's Neural Network Formation Assay for Number of Bursting Electrodes, Shafer Lab (AID 2284043; active = hit-call score of the fitted dose curve at least 0.9, where 1 is the maximum;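 as to AC50: potency is for loss of bursting electrodes relative to DMSO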). Summed up:
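Counted: electrodes with burst rate ≥1 per 2 min in each well. Cells: primary rat cortex, 1.5 x 10^5/well, on 16-electrode MEA wells. Exposure: DIV 0–12, compound renewed DIV 5 and 9. Recording days 5, 7, 9, 12; AUC vs DMSO baseline.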

The nature of assay [18]: CCTE_Shafer_MEA_dev_per_burst_interspike_interval: CCTE's Neural Network Formation Assay for Burst Interspike Interval, Shafer Lab (AID 2284044).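 Also: mean spike spacing inside bursts as AUC over recordings on days 5 7 9 12.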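 As to AC50: potency for a decrease of within-burst interspike interval below DMSO level.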 Summed up: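 Primary rat cortical neurons on 48-well MEA plates, exposed from day 0 through day 12, treatment renewed at DIV 5 and 9. Within-burst interspike interval recorded days 5, 7, 9, 12, well-averaged, summarised as AUC; negative fit versus DMSO.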

Assay [19] is described as follows: CCTE_Shafer_MEA_dev_burst_duration_mean: CCTE's Neural Network Formation Assay for Mean Burst Duration, Shafer Lab (AID 2284045).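 As to AC50: curve fitted for loss meaning shorter burst duration than DMSO.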 Summed up: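 Network-formation assay in primary rat cortical neurons; treatment spans twelve days of development. Mean burst duration per well is integrated by trapezoidal AUC and fitted in the loss-of-signal direction against DMSO baseline.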

Assay [20] is described as follows: CCTE_Shafer_MEA_dev_network_spike_number: CCTE's Neural Network Formation Assay for Number of Network Spikes, Shafer Lab (AID 2284048).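 Also: synchronized bursts across electrodes counted on days 5 7 9 12 and integrated as AUC.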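 As to AC50: fit as a loss of signal meaning fewer network spikes than DMSO.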 Summed up: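 Extracellular recordings from 16-electrode wells track network formation in rat cortical cultures under continuous treatment from plating. The endpoint is network spike number, expressed as AUC across DIV 5–12 relative to DMSO vehicle.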

SMILES strings stand for the structures. Values joined by “and” are separate entries in the source; they are usually repeats but may differ in a detail not shown here. Equal values may be shown once. Results filed as inconclusive are left out. Active and inactive are the calls of the source. The calls were made as follows, unless noted: active = hit-call score of the fitted dose curve at least 0.9, where 1 is the maximum; inactive = score below 0.9.

Retinoic acid receptor RXR-alpha (Homo sapiens), sequence (P19793 whole entry, looked up): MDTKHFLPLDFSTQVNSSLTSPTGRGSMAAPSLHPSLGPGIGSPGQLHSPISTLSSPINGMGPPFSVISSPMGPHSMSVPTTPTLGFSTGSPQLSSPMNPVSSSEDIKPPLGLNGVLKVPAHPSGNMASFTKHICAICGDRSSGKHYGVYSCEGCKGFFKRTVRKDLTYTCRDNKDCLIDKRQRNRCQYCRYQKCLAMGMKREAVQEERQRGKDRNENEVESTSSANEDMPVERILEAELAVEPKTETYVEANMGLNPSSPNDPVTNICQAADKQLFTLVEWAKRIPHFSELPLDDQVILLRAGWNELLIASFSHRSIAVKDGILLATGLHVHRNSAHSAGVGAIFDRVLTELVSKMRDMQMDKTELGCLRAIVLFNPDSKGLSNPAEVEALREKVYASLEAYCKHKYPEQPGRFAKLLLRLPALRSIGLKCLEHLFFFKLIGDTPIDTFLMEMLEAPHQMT

For the compound `COc1cc(C)c(/C=C/C(C)=C/C=C/C(C)=C/C(=O)O)c(C)c1C`, the AC50 in assay [1] is 0.593 µM (active). Further, in assay [2], the compound was classed as inactive.

For `CC1(C)S[C@@H]2[C@H](NC(=O)[C@H](N)c3ccc(O)cc3)C(=O)N2[C@H]1C(=O)O`, the compound was classed as inactive in assay [3], in assay [4], in [5], in [6], in [7] and in assay [8]. Moreover, the compound was called inactive in assay [9], in assay [10], in assay [11], in [12], in [13] and in assay [14]. The compound was called inactive in assay [15], in assay [16], in assay [17], in assay [18], in assay [19] and in assay [20].

For the compound `CN(C)C(=O)C(CCN1CCC(O)(c2ccc(Cl)cc2)CC1)(c1ccccc1)c1ccccc1`, the AC50 in assay [3] was 0.283 µM (active); in assay [4] it was 0.147 µM (active); in assay [5], 0.165 µM (active); in [7], 2.27 µM (active); in [8], 0.068 µM (active); in [13], 2.31 µM (active). In addition, the AC50 in [14] was 63.2 nM (active) and 101 nM (active) and 190 nM (active); in assay [15], 385 nM (active) and 196 nM (active) and 1.21 µM (active); in assay [16] it was 41.8 nM (active) and 92.4 nM (active) and 335 nM (active); in [17] it was 117 nM (active) and 63.8 nM (active) and 1.19 µM (active); in assay [18], 92.1 nM (active) and 66.7 nM (active) and 493 nM (active); in assay [19], 185 nM (active) and 33.1 nM (active) and 526 nM (active). Moreover, the AC50 in [20] was 32.8 nM (active) and 102 nM (active) and 172 nM (active). Moreover, the compound was called inactive in assay [6], in assay [9], in assay [10], in assay [11] and in assay [12].

Regarding `Cc1cc(-n2c(=O)[nH]c(=O)n(C)c2=O)ccc1Oc1ccc(S(=O)(=O)C(F)(F)F)cc1`, the outcome in assay [1] and in assay [2] was inactive.

In general, AC50 refers to the concentration giving half of the maximal activity seen.
